EWS-Fli inh = EWS/Fli-driven NR0B1 reporter inhibitors, primary screen, A673 cells, NR0B1 luciferase, luminescence, MLPCN library | inhibition, % at 12.6 µM | 0.67% of 350,000 active | viability-normalised | AID 651661, 2012;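 active = mean inhibition of at least 50% after viability correction, with every replicate also passing that limit; inconclusive = mean reaches 50% but only one of two replicates passes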;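 also: firefly luciferase signal divided by Alamar Blue viability fluorescence both relative to DMSO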
TROY NFkB inh = inhibitors of TROY-driven NF-kB signaling, primary screen, Q293 LMP1-TROYcd cells, NF-kB luciferase, uHTS; inhibition, % at 10 µM; 0.98% of 360,000 active; Q293 LMP1-TROYcd NF-kB luciferase reporter, 4 h; AID 1347056, 2019;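 active = compounds whose plate-normalised and pattern-corrected inhibition of the luciferase reporter signal at the single screening dose is 50% or more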
LMP1 NFkB inh = EBV LMP1-driven NF-kappaB luciferase reporter inhibitors, primary screen, cell-based, luminescence, single point; AID 504558, 2011; LMP1-induced NF-kappaB luciferase reporter cells; inhibition, % at 12.5 µM; 0.69% of 350,000 active; in the data active = inhibition above about 41%; inconclusive = no clear call, values can overlap the other calls;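 also: 0% = neutral control wells and 100% = reference inhibitor control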
TWEAK Fn14 block = inhibitors of TWEAK-Fn14 signaling, primary screen, luciferase reporter cells, uHTS. TWEAK-stimulated Fn14 reporter cells, luciferase luminescence, 8 h. inhibition, % at 10 µM. 2% of 360,000 active. AID 1159606, 2016; in the data active = inhibition above about 50%
LGR2 inh = inhibitors of bursicon-induced LGR2 CRE-luciferase signal, primary screen, cell-based, HEK293, CRE-luciferase reporter, bursicon stimulation; Drosophila bursicon receptor LGR2 (rickets); bursicon-stimulated, 4 h; inhibition, % at 9.99 µM; 0.35% of 380,000 active; AID 720647, 2013;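 active = drop in luminescence signal, shown as inhibition above about 50% in the replicate tests, limit read from the data, passing the limit was not always enough; inconclusive = probably only some replicates passing the limit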;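 also: agonist challenge used bursicon conditioned medium at about half maximal strength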
Active calls of the source: *. Only some compounds are listed: those with a hit (about 2.5% of all), similar ones and a draw of the others.

`O=C(NCC1CC1)[C@H]1[C@H](CO)[C@H]2Cn3c(ccc(-c4ccccc4F)c3=O)[C@@H]1N2Cc1cccnc1` gave EWS-Fli inh -9 and LGR2 inh -14.
Screening C[C@@H]1CN([C@H](C)CO)C(=O)c2cc(NC(=O)CCCN(C)C)ccc2O[C@@H](C)CCCCO[C@H]1CN(C)C(=O)CCCN(C)C returned EWS-Fli inh -20 and LGR2 inh 1.
`CC(C)NC(=O)N1[C@H](CN(C)C(=O)c2ccccc2)[C@@H](c2ccccc2)[C@@H]1CO` gave EWS-Fli inh 10 and LGR2 inh 5.
Screening O=C1N(O)C2(C=CCCC2)/C(=N\O)C12CCCCC2 (stereo not given) returned TROY NFkB inh 5, LMP1 NFkB inh -1 and TWEAK Fn14 block -4.
For Cc1noc(C)c1S(=O)(=O)Nc1ccc2c(c1)C(=O)N([C@@H](C)CO)C[C@@H](C)[C@H](CN(C)S(C)(=O)=O)OCCCC[C@@H](C)O2 the results were EWS-Fli inh -4 and LGR2 inh -11.
`COc1ccc(-c2ocnc2C(=O)NCc2nn(-c3ccccc3)nc2C)cc1` gave EWS-Fli inh 22, TROY NFkB inh 39, LMP1 NFkB inh 23, TWEAK Fn14 block 50* and LGR2 inh 18.
Screening C[C@@H](NC(=O)C[C@H]1CC[C@H](NC(=O)Cc2ccccn2)[C@H](CO)O1)c1ccccc1 returned EWS-Fli inh -11 and LGR2 inh -2.
`COc1cccc2c1C(=O)c1c(O)c3c(c(O)c1C2=O)CC(O)(C(C)=O)CC3OC1CC(O)C(O)C(C)O1` (stereo not given) gave EWS-Fli inh 22, TROY NFkB inh -89, LMP1 NFkB inh 31 and TWEAK Fn14 block -173.
C=CCC[C@@H](Cc1ccc(F)cc1)C(=O)OC[C@@H](Cc1c[nH]c2ccccc12)NC(=O)[C@H](CC=C)CC(=O)N(CCO)Cc1ccccc1 was read as EWS-Fli inh 4, TROY NFkB inh 33, LMP1 NFkB inh 9, TWEAK Fn14 block 58* and LGR2 inh 43.
For O=C(CCNS(=O)(=O)c1ccc(Br)cc1)Nc1cccc(F)c1 the results were EWS-Fli inh 13, TROY NFkB inh 4, LMP1 NFkB inh -8, TWEAK Fn14 block 99* and LGR2 inh -5.
`COC(=O)c1sc(NC(=S)NC(=O)c2ccccc2)nc1C` gave EWS-Fli inh -14, TROY NFkB inh 52*, LMP1 NFkB inh -33, TWEAK Fn14 block 7 and LGR2 inh -21.
For C[C@@H]1CN([C@@H](C)CO)C(=O)c2cc(NC(=O)NC3CCCCC3)ccc2O[C@@H](C)CCCCO[C@H]1CN(C)C(=O)c1ccccc1 the results were EWS-Fli inh 0 and LGR2 inh 2.
For COc1ccccc1/C=C/C(=O)c1c2c(c(C)[nH]c1=O)CCCC2 the results were EWS-Fli inh 15, TROY NFkB inh 35, LMP1 NFkB inh 15, TWEAK Fn14 block 86* and LGR2 inh 56*.
COc1ccc(C(=O)/C=C/Nc2ccc(S(=O)(=O)Nc3cccc(C(C)=O)c3)cc2)cc1 was read as TROY NFkB inh 19, LMP1 NFkB inh 6, TWEAK Fn14 block 79* and LGR2 inh 13.
`COc1ccc(C[C@H]2CCc3cnnn3COC[C@@H](C(C)C)NC2=O)cc1` gave EWS-Fli inh -18 and LGR2 inh -3.
For O=C(N/N=C/c1ccc(N2CCOCC2)s1)c1ccc(O)cc1 the results were EWS-Fli inh -20, TROY NFkB inh -22, LMP1 NFkB inh -26, TWEAK Fn14 block -10 and LGR2 inh 16.
Cc1nc(=S)c2c([nH]1)-c1ccccc1CC21CCCCC1 was read as EWS-Fli inh 54*, TROY NFkB inh -5, LMP1 NFkB inh 20, TWEAK Fn14 block 75* and LGR2 inh 2.
For Cc1cc(Cl)ccc1OC(C)C(=O)N1CCCN(C(=O)C(C)Oc2ccc(Cl)cc2C)CC1 (stereo not given) the results were TROY NFkB inh 39, LMP1 NFkB inh -3 and TWEAK Fn14 block 63*.
For C#CCOCCOCCOCCNc1nc(N2CCN(C(=O)CCCCCCCCCCNC(=O)Cn3cc(C[C@@H](C)O)nn3)CC2)nc(N2CCN(C(=O)CCCCCCCCCCNC(=O)[C@@H]([C@H](C)O)n3cc(C)nn3)CC2)n1 the results were TROY NFkB inh -19, LMP1 NFkB inh -30 and TWEAK Fn14 block 84*.
Screening O=C(Nc1ccc(-c2nc3ccccc3[nH]2)cc1)C1CCCO1 (stereo not given) returned EWS-Fli inh 18, TROY NFkB inh 33, LMP1 NFkB inh 3, TWEAK Fn14 block 73* and LGR2 inh inconclusive.
Screening C[C@H]1CCCCO[C@H](CN(C)S(=O)(=O)c2ccccc2)[C@@H](C)CN([C@@H](C)CO)C(=O)c2cc(N(C)C)ccc2O1 returned EWS-Fli inh 3 and LGR2 inh -23.
COc1ccc(OC)c(Nc2cc(C)nc3ccc(C)cc23)c1 was read as EWS-Fli inh 57*, TROY NFkB inh -20, LMP1 NFkB inh 8, TWEAK Fn14 block 9 and LGR2 inh 6.
Screening COCCNc1nc(NCc2ccccc2OC)c2sccc2n1 returned EWS-Fli inh 14, TROY NFkB inh 20, TWEAK Fn14 block 5 and LGR2 inh -1.
`CC(C)NC(=O)c1c(O)c2cccc3c2n(c1=O)CCC3` gave EWS-Fli inh -4, TROY NFkB inh 6, LMP1 NFkB inh 6, TWEAK Fn14 block -3 and LGR2 inh -1.
For COCC(=O)N1CCC(Oc2ccc(C(=O)N3C[C@H]4CC[C@H]3C4)cc2)CC1 the results were EWS-Fli inh -6, TROY NFkB inh 9, LMP1 NFkB inh 65*, TWEAK Fn14 block 2 and LGR2 inh 6.
`COc1ccc(CN(C)C[C@H]2OCCCC[C@H](C)Oc3ccc(NC(=O)Nc4cccc5ccccc45)cc3C(=O)N([C@@H](C)CO)C[C@@H]2C)cc1` gave EWS-Fli inh 5 and LGR2 inh -5.
For Nc1cc2c(cc1[N+](=O)[O-])-c1ccccc1C2=NO the results were EWS-Fli inh -63, TROY NFkB inh 43, LMP1 NFkB inh 9, TWEAK Fn14 block 72* and LGR2 inh 0.
For CC1(C)C[C@H]2C3=CCC4[C@@]5(C)CC[C@H](O[C@@H]6O[C@H](C(=O)O)[C@@H](O)[C@H](O)[C@H]6O)[C@@](C)(CO)C5CC[C@@]4(C)[C@]3(C)C[C@H](O)[C@@]2(CO)[C@@H](O)[C@@H]1O (stereo not given in full) the results were EWS-Fli inh -5, TROY NFkB inh 57*, LMP1 NFkB inh 6, TWEAK Fn14 block 5 and LGR2 inh -5.
`CCCC(=O)NC(c1ccc(N(C)C)cc1)c1ccc2cccnc2c1O` (stereo not given) gave EWS-Fli inh 36, TROY NFkB inh 6, LMP1 NFkB inh 47*, TWEAK Fn14 block 3 and LGR2 inh 22.
`O=C(NN=C1CCCC1)c1n[nH]c2c1CCC2` gave EWS-Fli inh -24, TROY NFkB inh -13, LMP1 NFkB inh -1, TWEAK Fn14 block -5 and LGR2 inh -16.
Screening COc1ccc(S(=O)(=O)Nc2ccc3c(c2)C(=O)N([C@H](C)CO)C[C@H](C)[C@@H](CN(C)C(=O)NC(C)C)OCCCC[C@H](C)O3)cc1 returned EWS-Fli inh -9 and LGR2 inh -11.
Screening COc1ccc(NC(=S)NC(NC(=O)c2cccc(Cl)c2)C(Cl)(Cl)Cl)c([N+](=O)[O-])c1 (stereo not given) returned TROY NFkB inh 7, LMP1 NFkB inh 7 and TWEAK Fn14 block 40.
Screening O=C(CN1CCOCC1)NCC[C@@H]1CC[C@H](NS(=O)(=O)c2ccc(F)cc2)[C@@H](CO)O1 returned EWS-Fli inh -4 and LGR2 inh -6.
`COc1ccc(C)cc1N1C(=N)/C(=C2/Nc3ccccc3S2)C(c2ccccc2)C1=O` (stereo not given) gave EWS-Fli inh 66*, TROY NFkB inh 7, LMP1 NFkB inh -4 and TWEAK Fn14 block 31.
CC(=O)c1c(C)[nH]c(C(=O)COc2cc(C)ccc2C(C)C)c1C was read as TROY NFkB inh 48, LMP1 NFkB inh 31 and TWEAK Fn14 block 64*.

Assay outcomes: PubChem, several laboratories
